Data from PubChem BioAssay (NCI).
About 83,000 compounds went through this panel and 20% of them were active in at least one assay; those are over-represented in the sample as a whole.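 Interpretation: 100, growth as untreated; towards 0, rising growth inhibition; 0, no net growth; 0 to -100, cell death. Compounds scoring below 10 were considered active.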 Active and inactive are the calls of the source.

Tested on: IGROV1 ovarian
Assay: NCI-60 one-dose screen, 48 h (100 = growth as untreated, 0 = no growth, -100 = all killed)
Details: 10 µM unless noted
Description: Growth inhibition of the IGROV1 human tumor cell line is measured as a screen for anti-cancer activity. Cells are grown in 96 well plates and exposed to the test compound for 48 hours. Compounds are tested at a single concentration, which is 10^-5 M for most compounds. The reported endpoint is percent growth (GI% or GIPRCNT), where numbers from 0 - 100% represent growth inhibition, and numbers from -100% - 0 represent cell death. For example, a value of 40 represents 60% growth inhibition. A value of 0 means no net growth occurred over the course of the experiment. A value of -40 indicates 40% of cells at the beginning of the experiment died by the end of the experiment. A value of -100 means all cells are dead at the end of the experiment.
NCI-60 Human Tumor Cell Lines Screen was performed using the standard one-dose NCI protocol, which is described in more detail at https://dtp.cancer.gov/discovery_development/nci-60/default.htm.
Compounds with GIPRCNT values below 10 were considered active. Activity score was based on GIPRCNT using the following formula: […]
Score is 0 for GIPRCNT values of 100 or above, 50 for GIPRCNT values of 0, and 100 for GIPRCNT values of -100.

Row | Compound | growth
1 | COc1ccc([C@H]2[C@H](O)C(=O)N2c2cc(OC)c(OC)c(OC)c2)cc1Cl | 22.8% (inactive)
2 | COc1ccc(N2C(=O)c3cc(OC)c(OC)cc3NC2SCc2ccccc2)cc1 (stereo not given) | 102% (inactive)
3 | CC(=O)NC(C)(C)C(=O)N1CCC[C@H]1C(=O)NC(C)(C)C(=O)N[C@@H](C)C(=O)NC(C)(C)C(=O)N[C@@H](C)C(=O)N[C@@H](CCC(N)=O)C(=O)NC(C)(C)C(=O)N[C@H](C(=O)NC(C)(C)C(=O)NCC(=O)N[C@@H](CC(C)C)C(=O)NC(C)(C)C(=O)N1CCC[C@H]1C(=O)N[C@H](C(=O)NC(C)(C)C(=O)NC(C)(C)C(=O)N[C@@H](CCC(N)=O)C(=O)N[C@@H](CCC(N)=O)C(=O)N[C@H](CO)Cc1ccccc1)C(C)C)C(C)C | 76.9% [4.25 µM] (inactive)
4 | COc1ccc(-c2nc(SCC(C)C)nc(N/N=C\c3cccc([N+](=O)[O-])c3)c2C#N)cc1 | 31.4% (inactive)
5 | CC1=CC(=O)CC(C)(C)[C@@]1(O)/C=C/C(C)=C\C(=O)O | -12.5% (active)
6 | CCOC(=O)c1c(NC(=O)c2ccc(F)cc2F)sc2c1CCC(=O)C2 | 100% (inactive)
7 | Nc1nc(N)c2c(n1)NC(c1ccc(Cl)cc1)CC(c1ccc(Nc3nc(NCCO)nc(Nc4ccc(Cl)cc4)n3)cc1)=N2 (stereo not given) | 37% (inactive)
8 | N=c1c2cc(-c3ccccc3)oc2ncn1/N=C/c1ccccc1 | 63% (inactive)
9 | CCOC(=O)/C=c1\sc2n(c1=O)C1C(NN=2)N(CC)C(=O)N1CC (stereo not given) | 59.6% (inactive)
10 | O=c1cc(-c2ccccc2)nc2sc(-c3c[nH]c4ccc(Br)cc34)nn12 | 98.9% (inactive)
11 | COc1ccc(-c2cc(-c3ccc(Cl)cc3)nc3nc(N)nn23)cc1 | 98.2% (inactive)
12 | CN(c1ccc(Cl)cc1)S(=O)(=O)c1ccc(-c2cnc(C3CC3)o2)cc1 | 28.8% (inactive)
13 | C#CCOc1ccc(C(Nc2cc(Cl)ccc2Cl)c2nnnn2C2CCCCC2)cc1 (stereo not given) | 80.4% (inactive)
14 | O=C(Nc1ccc(F)cc1)c1cc(-c2ccc(F)cc2F)ccc1O | 14.7% (inactive)
15 | Cn1cc(-c2nnc(N)nc2-c2cn(C)c3ccc(F)cc23)c2cc(F)ccc21 | 101% (inactive)
16 | COc1ccc(-c2ccnc3c(C#N)c(Nc4ccccc4)nn23)cc1OC | 96.1% (inactive)
17 | CCc1ccc(NC(=O)N[C@@H](Cc2cc(F)cc(F)c2)C(=O)N[C@@H]2C(=O)N3CCC[C@H]3C(=O)N3CCO[C@H](C)[C@H]3C(=O)N[C@@H](CO)C(=O)N3C[C@H](C)C[C@H]3C(=O)O[C@H]2C)c(F)c1 | 39.5% (inactive)
18 | Cc1ccc(Nc2ncnc3c2c(C)nn3-c2ccc([N+](=O)[O-])cc2)cc1 | 84.1% (inactive)
19 | COc1cc(CNC(=O)Cc2ccccc2[N+](=O)[O-])ccc1OCC(=O)NO | 108% (inactive)
20 | CC1CCc2c(sc3nc(SCC(=O)N/N=C/c4ccc(Cl)cc4)n(-c4ccccc4)c(=O)c23)C1 (stereo not given) | 100% (inactive)

Row | Compound | growth
21 | Cn1cc(-c2nn3cc(-c4ccncc4)nc3s2)c2cc(Cl)ccc21 | 17.2% (inactive)
22 | CC(C)=CCC[C@](C)(O)[C@H]1CC[C@]2(C)[C@@H]1CC[C@@H]1[C@@]3(C)CCC(NC(=O)c4ccccc4C(=O)O)C(C)(C)[C@@H]3CC[C@]12C (stereo not given in full) | 102% (inactive)
23 | O=C(CCCCCCN1CC(=O)N2[C@@H](c3ccccc3)c3[nH]c4ccccc4c3C[C@H]2C1=O)NO | 60.6% (inactive)
24 | Oc1ccc(CSc2nnc(-c3ccncc3)n2-c2ccccc2)c2cccnc12 | 8.84% (active)
25 | N#Cc1ccc(S(=O)(=O)Nc2ccc(-c3cnc(N)[nH]3)cc2)cc1 | 108% (inactive)
26 | O=C(O)CNS(=O)(=O)c1ccc(Oc2ccc(S(=O)(=O)NCC(=O)O)cc2)cc1 | 104% (inactive)
27 | Cc1ccc(/C=C/c2nn3c(-c4ccco4)nnc3s2)cc1 | 107% (inactive)
28 | O=C1c2c(c3c4cc(Br)ccc4[nH]c3c3ccc4ccccc4c23)C(=O)N1CCN1CCCCC1 | 59.8% (inactive)
29 | COc1cc(/C=N/n2cnc3oc(-c4ccccc4)cc3c2=N)cc(CN2CCOCC2)c1O | 21.7% (inactive)
30 | COc1ccc(N)cc1C(=O)Nc1cccc(-c2cc(=O)c3c(OC)c(OC)c(OC)cc3o2)c1 | 51.3% (inactive)
31 | CCCCCc1ccc(S(=O)(=O)N(C(C)=O)c2cccc(-c3csc(N(CCN4CCN(C)CC4)C(C)=O)n3)c2)cc1 | 46.8% (inactive)
32 | C#Cc1ccc(NC(=O)c2ccc(/C=C/C(=O)c3nccn3C)cc2)c(F)c1 | 23.9% (inactive)
33 | COc1cc(/C=N/Nc2ccnc3cc(Cl)ccc23)cc(OC)c1O | -83.8% (active)
34 | C#C[C@]1(O)CC[C@H]2[C@@H]3CC=C4c5sc(Nc6cccc(Cl)n6)nc5CC[C@]4(C)[C@H]3CC[C@@]21C | 35.6% (inactive)
35 | COc1cc2cc(Oc3ccc(NC(=O)Nc4cccc(C(F)(F)F)c4)cc3)c(C)nc2cc1OCCN(C)C | 102% (inactive)
36 | C#C[C@]1(O)CC[C@H]2[C@@H]3CC=C4c5sc(Nc6cc(OC)ccc6OC)nc5CC[C@]4(C)[C@H]3CC[C@@]21C | 47.9% (inactive)
37 | Nc1n[nH]c2cccc(C#Cc3cccc(NC(=O)c4cccc(OC(F)(F)F)c4)c3)c12 | 19.9% (inactive)
38 | Oc1ccc(CSc2nnc(-c3ccncc3)o2)c2cccnc12 | 22.4% (inactive)
39 | C/C=C/[C@@H]1C=C[C@@H]2C[C@H](C)CC[C@H]2[C@]1(C)/C(O)=C1/C(=O)[C@H](CO)N(C)C1=O | 57.3% (inactive)
40 | O=S(=O)(NC1CC2CCC1C2)c1ccc2c(c1)C(=NO)c1cc(S(=O)(=O)NC3CC4CCC3C4)ccc1-2 (stereo not given) | -73.7% (active)
